Laboratory results published in the supplement of paper PMC3334620.
Whole data set: some 33,000 sequences, median “E-score (-0.5 to 0.5)” near -0.01, cut for the highest 2% near 0.26. The sample holds the highest values, similar sequences and a random draw of the others, so the mix is not that of the screen.

Target: Ste12 (UniProt P13574)
Assay: PBM E-score (8-mer binding enrichment) (E-score (-0.5 to 0.5)); higher = stronger / more preferred TF binding
Conditions: protein concentration: 200 nM; construct: GST-DNA-binding domain
Method in brief: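 Universal all-10-mer Agilent arrays, double-stranded by primer extension on fresh or once-stripped slides, were probed with about 100-200 nM GST-tagged yeast transcription factors made by PURExpress. Fluorescent anti-GST detected bound protein, and masliner normalised the scans. E-scores from the Universal PBM Analysis Suite were given to each ungapped eight-base word pooled with its reverse complement.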

Chain of UniProt P13574 (P13574 whole entry): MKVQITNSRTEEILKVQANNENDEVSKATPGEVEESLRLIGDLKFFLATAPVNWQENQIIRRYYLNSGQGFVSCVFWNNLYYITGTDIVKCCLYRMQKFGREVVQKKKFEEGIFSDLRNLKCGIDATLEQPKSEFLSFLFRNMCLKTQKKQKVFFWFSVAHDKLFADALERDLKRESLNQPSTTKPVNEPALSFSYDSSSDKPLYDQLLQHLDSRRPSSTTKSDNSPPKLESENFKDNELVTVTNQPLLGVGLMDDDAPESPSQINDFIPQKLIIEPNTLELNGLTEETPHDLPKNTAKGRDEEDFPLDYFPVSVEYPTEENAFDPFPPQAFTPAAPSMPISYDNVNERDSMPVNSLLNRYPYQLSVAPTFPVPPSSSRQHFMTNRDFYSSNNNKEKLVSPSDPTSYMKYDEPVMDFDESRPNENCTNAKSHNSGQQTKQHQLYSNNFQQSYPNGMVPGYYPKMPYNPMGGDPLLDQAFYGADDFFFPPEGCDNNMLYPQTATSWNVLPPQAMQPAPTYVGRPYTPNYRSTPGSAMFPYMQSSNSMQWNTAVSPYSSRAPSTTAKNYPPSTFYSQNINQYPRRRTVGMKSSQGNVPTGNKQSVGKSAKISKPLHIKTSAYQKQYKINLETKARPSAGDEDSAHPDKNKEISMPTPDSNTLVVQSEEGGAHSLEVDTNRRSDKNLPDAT

Sequence	PBM E-score
TGTTACAA	0.387
CACCAAAA	0.216
AATTTTTG	0.321
GAATGATA	0.309
GATTTCAA	0.159
AAATCTTC	0.0263
AACCAATA	0.195
AGAAAAAA	0.19
ATCGAGCC	-0.0583
AGTGGTAT	-0.0443
AATGAATG	0.292
ATACATAT	0.294
ACTTGAAG	0.119
GATTCTGA	0.0395
GACAGAAA	0.168
CGTTTCAA	0.46
GCATGAAA	0.318
ACGCCCAC	0.117
AATCGAGG	0.108
CATGGCGG	-0.0453
AGCACAAT	-0.16
AGGGTTTC	0.114
TCGGCCGA	0.0948
AAACCTTC	-0.0506
GTCGAAGA	-0.0112

Sequence	PBM E-score
GCCCCTCA	0.0515
AGACCTAG	-0.0522
GAGCATAA	0.131
GGGGGAAA	0.241
ATTAATAC	0.263
ATCTCAGC	-0.112
GAAACGCC	0.288
AAGCAGTG	0.0293
CCGTTTCG	0.164
AAACAATA	0.274
GGTAACCA	-0.12
ATTGTTAG	0.0697
AAACGGAT	0.265
TGAAACCA	0.438
GAATGAGC	-0.0246
AAAAAAAC	0.331
ACATCTCA	-0.0976
TGGCCAAA	0.0505
GTATTAAA	0.166
GCCTGCGC	-0.119
GATCGTGC	0.0893
CCTGGCTA	-0.217
GAAACATC	0.355
GGTTTTTA	0.166
AAAAAGCG	0.317

Sequence	PBM E-score
CTATTTTA	0.232
CATCAGAA	0.0441
ATTCCACG	-0.0633
AATGATAC	0.278
CCGCAAGC	-0.226
ACGCGAGC	-0.151
ACTTCCAT	0.0326
CGTTAGGC	-0.0275
CTTCGCTC	-0.224
AAAAACAT	0.241
AACAGCCA	-0.019
ACCCGACA	0.0405
ACACTTCC	-0.0741
GAAATATA	0.284
AAGTTCGT	-0.226
AACGCCCT	-0.0731
CGCGGGTA	0.0349
ACACAAAT	0.108
GCGCCCCA	0.056
GGGGTTTA	0.00666
CAAGTTTC	0.254
ACCTGCTC	-0.0508
TCCCGCCA	0.101
AATCCAGC	-0.221
AAAAAAAG	0.294

Sequence	PBM E-score
GAAACGAC	0.317
AAAGTTTA	0.199
ATACCTCA	0.0605
AGGCGAGA	-0.195
AAATAATT	0.294
CGTTTCCA	0.301
ATTAATTA	0.237
AATTAATA	0.359
CGTGGCGC	-0.1
AGACCGTA	-0.0932
AGATTAAT	0.0881
GTATCAGA	0.119
ATAACTCA	0.044
TCCACCCA	-0.0525
CACGAAAG	0.095
TATGAAAA	0.152
GGTCCTTA	0.0224
ATACGTGG	-0.0972
ACTAGGTG	-0.199
GTGAAACA	0.48
GATGGTTA	-0.0584
CATTTCAA	0.214
CAAACAAC	0.223
AACTGTAT	0.134
CTCGATAC	0.155

Sequence	PBM E-score
CAAACCCG	0.0369
CCGTTTGA	0.056
CTAGGAAA	-0.0731
AGCTCAGC	-0.398
GAATAAGC	-0.0403
AGGCTCGG	-0.112
AAACGTTA	0.0762
CACCCTCC	0.213
GCGGGAAA	0.121
AAAACCGC	0.0403
CACCTAAA	0.0511
AAAAAGAC	0.153
TATTTACA	0.101
GTTTAATA	0.179
CACGTTTA	-0.00355
CGCGCGGA	0.0633
TTAAAAAA	0.294
GGAGGGCA	0.0377
ATAAATTG	0.321
CCCCTACC	0.0111
AGGGGAGA	-0.0864
GTGTTCCA	0.141
AAGTATGC	-0.197
ATTGAAAC	0.398
GAGCGATC	-0.105

Sequence	PBM E-score
AAAATGAT	0.317
TTCACCAA	0.0895
ACACTGTC	-0.0374
ACAATGGC	0.0105
CGCCTAGA	-0.0727
CTAACCAA	0.186
AGGAAACG	-0.105
ACCGCTCA	-0.0178
TAACGTAA	0.191
CGCTTGCC	-0.062
TCATGACA	0.178
CGATGAAG	0.0893
CTCTAAAA	0.0605
CGCCGCAG	0.0202
GATGAATC	0.0548
CGTTTGAA	0.265
ATGAATGC	0.138
AATGGGCT	-0.092
ATAATTAC	0.131
ATTTTACA	0.113
CTATCGCA	-0.0857
GTTAAAGA	0.0582
AACGAAAC	0.314
ATATTATA	0.18
AAAAAACG	0.269

Sequence	PBM E-score
AACAGCAG	0.0314
ACTAGAAA	0.244
GTTATAAA	0.218
GCATCCGA	-0.0885
AGTAGACG	-0.0195
AAACATCA	0.328
GTTTAAAA	0.3
AGGAGCAA	-0.108
AGGCGGGG	0.269
CGCCAACA	-0.0261
AAACCCAT	0.131
CGACGCAG	-0.237
ACAGCCAG	-0.178
GATGAAAA	0.281
CCCGCGGG	0.0996
CTTGTGTA	0.0226
TCGTAAAA	0.279
CGGCTGGC	-0.117
ACATGAAG	0.091
CAAACGAA	0.101
CGGTTTCA	0.452
AAACATGC	0.231
AACATAAT	0.286
GAAAATTA	0.206
AACCTTAT	0.138

Sequence	PBM E-score
ATTTCAAC	0.161
GCGAAGAC	-0.141
TATACAAA	0.127
ATTAATCC	0.0655
CACGTTTC	0.285
AGCAGTTG	-0.126
ATGATACA	0.294
GGCTGCTA	-0.037
GATAGAAC	0.0461
GTGTAACA	0.319
ACAAACCT	-0.111
AAAACAAT	0.225
GGAGCTTA	-0.219
AAAATGAC	0.121
AATAAGAT	0.00235
TGGTGACA	0.048
TTCCGAAA	0.264
AAGCGGTA	0.0316
CAATCTTC	0.144
TATGGACA	-0.00254
AATGGAGC	-0.0645
ACTCCCCG	0.07
TACCAGAA	0.253
ATATTTAC	0.219
CTGGGGTA	-0.145

Sequence	PBM E-score
AAACACAG	0.118
AGCGAGAT	0.119
AGTTTTAG	0.12
CTGTGGTA	-0.0102
GTATGATA	0.0429
TCAAACAA	0.266
CAAGACTG	-0.101
ACGTGAAA	0.323
CCCTTGCG	-0.0882
CCTTTCCC	-0.0368
AAAACGGC	0.225
ATGTATCG	0.0479
CCCGCCGC	0.31
GTTTGAGA	0.311
CCCATAAA	-0.0663
GTTGAAAC	0.399
TATTAATA	0.336
CAATACAA	0.294
AGGAGTAA	-0.0677
ATAGAGCC	-0.0936
CTGTTTTC	0.0946
GAACGGTA	-0.17
GGTGGGGA	0.318
ATTTCGGA	0.181
TACTGATA	0.198

Sequence	PBM E-score
GGAACGCC	-0.017
GATTTCCC	-0.0998
AGTTTCCG	0.148
AATGTAAT	0.187
CATTGTGG	0.0722
CAAACATC	0.192
AACACATG	0.128
GCCCGATA	-0.0773
GGACAGAA	0.136
GGTTTTGA	0.111
CATTAGTA	0.071
CCGAAACG	0.152
TCCACAGA	0.124
AGCCCCCA	-0.118
AACGTTTC	0.328
CCTGTTTA	0.0871
CGATTCGC	0.0897
AATAGTCA	-0.0559
CGAACGCG	0.0317
GGTTGAAC	-0.0192
GATTTATA	0.182
ATCCTTTG	0.0895
CATCCAGA	-0.00655
GCCAATGA	-0.228
AGCCTGTC	-0.181

Sequence	PBM E-score
AACTCATG	0.129
TAATAATA	0.181
TCGGTACA	0.0794
ATTCGAAG	-0.0567
GTTTGATA	0.301
GAAAGCTC	-0.201
GAGGTTAA	0.0122
ACGCTGCC	-0.108
ACATCCCC	0.321
AACAAACA	0.269
CCCCATTA	-0.193
GATTCGAA	0.277
TCCGATCA	0.0466
AGACATAA	0.101
ACTTTCAC	0.139
AGGCCAGC	-0.157
CCTTAAAA	0.162
GGTTCATA	-0.0487
AGCCTCTC	-0.234
AAGTCGTA	-0.129
TAAGCTCA	-0.18
ACCCAAAG	-0.0486
AGTTGTAA	0.068
AACATTAA	0.301
CTTCCCTC	-0.0689

Sequence	PBM E-score
GGAGTAGA	-0.0759
GAAACCTC	0.318
CGCGATGC	-0.182
GACGCACC	-0.00732
CCAAACCA	0.0357
TAATCGAA	0.185
CAGCTCAC	-0.301
CGCATGAC	-0.0101
CATAAACC	0.0477
CATTTATC	0.0356
CCTGTTAC	0.151
GGTGACAA	0.0614
GCCCACAC	0.0974
ATCGCGAT	0.0912
CAACAGTG	0.104
GAATGAAA	0.322
AATCTTAT	0.0186
AAAAATTG	0.263
ATTTAACA	0.181
GATAAAGA	0.0926
AACAAGTA	0.00602
TGAAAAAA	0.293
TCACCAAA	0.177
AAGCAGCC	-0.078
CAAAGTCG	0.0234

Sequence	PBM E-score
AGTAAAAC	0.168
GTGTCTCA	0.338
ATTCGAAA	0.286
AAAGTTTC	0.329
ACTAAAGC	0.0971
GGGCCCCA	-0.146
CTGATCAC	-0.0885
AATTAAAT	0.156
ATGAAACC	0.457
AACAACCG	0.0778
GCCCTCGA	-0.216
ATCTGAAT	0.0272
GGGTAAAA	0.295
AGGCTTCG	-0.158
AGGGCGTG	-0.116
AAAGTCGT	-0.0472
GTATGAGA	-0.0324
AAGCTAGC	-0.242
AATTTATC	0.281
ACCTTAGT	-0.137
AGCTAGAA	-0.0198
GGCCACCA	0.0635
ATTGCGAC	0.277
GATCAACA	-0.0858
TAAACATA	0.218

Sequence	PBM E-score
ATAGGGCA	-0.109
CCGCGCGG	0.321
ATTAGGAC	-0.179
AAAACGTC	0.134
GGCACTTA	-0.157
CATTTTAG	0.267
ACCTTCTC	0.0171
ACCGCCCG	-0.057
ATTTCTAC	0.253
GTCTAAAA	0.135
CTGTTGGA	0.0959
AACTCTCC	-0.129
TGCTGAAA	0.24
AAAATGGA	0.237
AAGAAACT	0.172
AGCTGAAA	0.264
AAAACAGA	0.295
AGTATATC	-0.0122
ATCAAAAA	0.316
